The other results are listed elsewhere or left out. Calls of active or inactive are those of the source.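 How the source made its calls, unless noted: active means mean inhibition across three repeat runs above about 25% carried over from the earlier screen (limit read from the data); inactive means the rest.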
Tests used:
[1] = STAT1 signaling activators, confirmation, cell-based, HTS, luciferase reporter (AID 1262;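 active means activation above a set limit carried over from the earlier primary STAT1 screen, cut at about 140% in these data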;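 further: simple ratio to median IFN-gamma plus DMSO wells so 0% means no light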); conditions: NIH 3T3 STAT1-luciferase reporter, IFN-gamma potentiation, luminescence; at 5.7 µM; stronger effect = higher value; 100% = IFN-gamma EC80 alone, no compound
[2] = NF-kB reporter activators, TNF-alpha stimulated, counter-screen for STAT1 activator project, cell-based, HEK293T, luciferase luminescence (AID 1306;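 active means activation above the mean of solvent-only control wells plus 3 SD, set per campaign, cut at about 130% in these data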;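 further: TNF-alpha given at a submaximal dose yielding about 80% of full reporter signal; values are well signal over median control so 100% means no change and 0% no light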); conditions: at 5.7 µM, stronger effect = higher value, 100% = TNF-alpha with vehicle only
[3] = molecular target: Signal transducer and activator of transcription 3 (Homo sapiens) (UniProt P40763); assay: STAT3 reporter activation by STAT1 hits, confirmation, counter-screen for STAT1 activator project, U3A cells, luciferase, luminescence (AID 1316;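 active means activation above the solvent-only control well mean plus 3 SD, set per plate batch, cut at about 110% in these data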;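 further: 0% = no luminescence and 100% = median IL-6 plus DMSO wells; higher means more STAT3 reporter activation so hits are non-selective activators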); conditions: IL-6, luminescence, at 5.7 µM, stronger effect = higher value, 100 = IL-6 alone, no compound effect, cells lack STAT1
[4] = tested on: TLR4-MyD88 interaction (human), BLA complementation; assay: TLR4-MyD88 association inhibitors, retest, confirmation, cell-based, HeLa CL3-4, BLA complementation, FRET ratio (AID 941); conditions: CCF4 FRET ratio, at 8.4 µM, stronger effect = higher value;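 further: plate controls were DMSO only for no effect and clavulanic acid blocking BLA at full dose for full effect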
[5] = inhibitors of full-length beta-lactamase reporter, confirmation, artefact control for TLR4-MyD88 binding inhibitor project, cell-based, HeLa, full-length BLA, CCF4 FRET ratio (AID 1237;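 active means mean inhibition over three repeats above about 26% taken from the earlier screen, limit read from the data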;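 further: HeLa cells stably expressing beta-lactamase reporter as counterscreen for TLR4-MyD88 inhibitors; 0% = DMSO and 100% = clavulanic acid full inhibition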); conditions: at 8.4 µM, stronger effect = higher value
[6] = molecular target: Protein-arginine deiminase type-4 (Homo sapiens) (UniProt Q9UM07); assay: human PAD4 inhibitors, confirmation, biochemical, fluorescence polarization (AID 488796;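 active means mean inhibition across replicates above the hit cutoff set by the earlier primary screen, cut at about 15% in these data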;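 further: inhibitors block active-site labeling by the probe so polarization falls; 0% = PAD4 with probe and DMSO and 100% = probe without PAD4 enzyme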); conditions: recombinant PAD4, RCA probe fluorescence polarization; at 6.36 µM; stronger effect = higher value
Chain of Protein-arginine deiminase type-4 (Homo sapiens) (Q9UM07 whole entry, looked up): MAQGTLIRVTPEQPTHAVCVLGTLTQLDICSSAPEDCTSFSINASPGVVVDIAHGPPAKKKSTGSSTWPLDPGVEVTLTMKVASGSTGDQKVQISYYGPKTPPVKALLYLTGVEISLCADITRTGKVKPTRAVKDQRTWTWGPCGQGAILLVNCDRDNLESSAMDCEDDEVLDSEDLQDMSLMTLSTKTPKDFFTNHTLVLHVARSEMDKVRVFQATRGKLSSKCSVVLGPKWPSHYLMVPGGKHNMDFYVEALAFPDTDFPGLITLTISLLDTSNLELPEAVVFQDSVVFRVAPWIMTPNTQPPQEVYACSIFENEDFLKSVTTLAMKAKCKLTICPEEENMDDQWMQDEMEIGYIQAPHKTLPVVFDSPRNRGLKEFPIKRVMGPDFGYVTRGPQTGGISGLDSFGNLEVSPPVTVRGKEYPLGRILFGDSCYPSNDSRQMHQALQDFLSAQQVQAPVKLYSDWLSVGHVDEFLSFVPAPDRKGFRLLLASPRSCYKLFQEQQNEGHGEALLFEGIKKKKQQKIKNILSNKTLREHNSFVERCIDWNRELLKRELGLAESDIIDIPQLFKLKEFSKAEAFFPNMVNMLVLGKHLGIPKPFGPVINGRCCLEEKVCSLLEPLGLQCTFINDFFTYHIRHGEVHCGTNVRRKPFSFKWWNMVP

[7] = molecular target: Serine protease HTRA1 (Homo sapiens) (UniProt Q92743); assay: HTRA1 protease inhibitors, retest, confirmation, biochemical, fluorescence polarization (AID 540248;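 active means mean inhibition over three repeats above a set limit taken from the earlier primary screen, cut at about 37% in these data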;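 further: 0% = HTRA1 with DMSO and 100% = wells lacking HTRA1; inhibitors block probe binding so polarization drops and inhibition rises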); conditions: recombinant HTRA1, FP-rhodamine activity-based probe, at 5.96 µM, stronger effect = higher value
[8] = StAR promoter reporter inhibitors, counter-screen for LRH-1 inverse agonist project, cell-based, luminescence, high throughput (AID 651611; in the data active means inhibition above about 28%); conditions: StAR promoter luciferase reporter counterscreen, at 3.6 µM, stronger effect = higher value
[9] = molecular target: Nuclear receptor subfamily 5 group A member 2 (Homo sapiens) (UniProt O00482); assay: LRH-1 (NR5A2) inverse agonists, retest, confirmation, cell-based, luminescence (AID 651613; in the data active means inhibition above about 42%;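 further: HEK293T cells co-transfected with LRH-1 and StAR promoter luciferase reporter; 0% = vehicle wells and 100% = parental cells lacking receptor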); conditions: cell-based LRH-1 luciferase reporter, inverse agonism; at 3.6 µM; stronger effect = higher value
Chain of Nuclear receptor subfamily 5 group A member 2 (Homo sapiens) (O00482 whole entry, looked up): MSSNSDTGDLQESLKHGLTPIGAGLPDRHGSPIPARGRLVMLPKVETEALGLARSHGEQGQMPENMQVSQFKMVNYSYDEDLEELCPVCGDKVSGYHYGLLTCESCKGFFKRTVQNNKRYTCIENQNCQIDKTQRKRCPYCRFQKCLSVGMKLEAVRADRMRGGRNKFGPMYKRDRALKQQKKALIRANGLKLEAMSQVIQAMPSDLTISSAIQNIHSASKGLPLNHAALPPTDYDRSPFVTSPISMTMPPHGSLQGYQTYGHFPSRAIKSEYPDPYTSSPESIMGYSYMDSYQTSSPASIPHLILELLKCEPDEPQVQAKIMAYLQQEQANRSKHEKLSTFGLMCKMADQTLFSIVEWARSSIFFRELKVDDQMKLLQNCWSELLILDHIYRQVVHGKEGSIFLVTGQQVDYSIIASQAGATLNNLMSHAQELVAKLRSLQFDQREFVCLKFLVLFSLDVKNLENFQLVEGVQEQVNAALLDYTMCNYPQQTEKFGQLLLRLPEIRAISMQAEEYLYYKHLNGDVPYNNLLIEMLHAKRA

[10] = molecular target: Steroidogenic factor 1 (Homo sapiens) (UniProt Q13285); assay: SF1 (NR5A1) inverse agonists, counter-screen for LRH-1 inverse agonist project, cell-based, luminescence, high throughput (AID 651614; in the data active means inhibition above about 44%;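 further: cells cotransfected with StAR promoter reporter and SF1 expression vector; 0% = vehicle on cells with receptor and 100% = vehicle on cells lacking receptor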); conditions: cell-based SF1 luciferase reporter, at 3.6 µM, stronger effect = higher value
Chain of Steroidogenic factor 1 (Homo sapiens) (Q13285 whole entry, looked up, the tested form may be a part): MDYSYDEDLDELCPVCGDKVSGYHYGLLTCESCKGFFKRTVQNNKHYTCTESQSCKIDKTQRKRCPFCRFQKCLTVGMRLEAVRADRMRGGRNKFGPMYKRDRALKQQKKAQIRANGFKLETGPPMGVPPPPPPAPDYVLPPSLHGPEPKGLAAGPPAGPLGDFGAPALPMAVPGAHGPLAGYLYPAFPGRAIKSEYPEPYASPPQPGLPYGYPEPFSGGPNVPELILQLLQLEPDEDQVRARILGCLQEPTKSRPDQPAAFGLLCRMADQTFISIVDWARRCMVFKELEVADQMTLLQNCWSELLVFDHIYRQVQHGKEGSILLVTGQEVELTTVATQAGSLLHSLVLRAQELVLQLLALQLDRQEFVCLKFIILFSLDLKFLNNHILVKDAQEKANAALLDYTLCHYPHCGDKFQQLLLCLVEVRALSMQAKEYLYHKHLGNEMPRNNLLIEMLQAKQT

[11] = VP16 transactivation reporter inhibitors, counter-screen for LRH-1 inverse agonist project, cell-based, luminescence, high throughput (AID 651615; in the data active means inhibition above about 33%); conditions: Gal4-VP16 luciferase reporter cells, at 3.6 µM, stronger effect = higher value
[12] = compounds interfering with TAMRA-BSA probe, counter-screen for TCR-CD3 interaction inhibitor project, biochemical, fluorescence, TAMRA-labeled BSA (AID 652035; in the data active means inhibition above about 23%;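 further: 0% = buffer low control and 100% = reference high control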); conditions: TAMRA-labeled BSA probe fluorescence counterscreen; at 9.4 µM; stronger effect = higher value
[13] = tested on: T-cell receptor (TCR)-CD3 interaction, human; assay: TCR-CD3 interaction inhibitors, retest, confirmation, biochemical, fluorescence, TAMRA-labeled TCR probe (AID 652036; in the data active means inhibition above about 19%); conditions: TAMRA-labeled TCR probe fluorescence binding assay; at 9.4 µM; stronger effect = higher value
[14] = molecular target: (Lyso)-N-acylphosphatidylethanolamine lipase (Mus musculus) (UniProt Q8VD66); assay: ABHD4 inhibitors, retest, confirmation, biochemical, fluorescence polarization, mouse (AID 720658;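 active means mean inhibition across replicates above the hit cutoff set in the primary screen, cut at about 30% in these data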;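 further: 0% = wild-type ABHD4 with DMSO and 100% = catalytically dead S159A mutant with DMSO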); conditions: purified mABHD4, FP-Rh probe fluorescence polarization; at 8.92 µM; stronger effect = higher value
Chain of (Lyso)-N-acylphosphatidylethanolamine lipase (Mus musculus) (Q8VD66 whole entry, looked up): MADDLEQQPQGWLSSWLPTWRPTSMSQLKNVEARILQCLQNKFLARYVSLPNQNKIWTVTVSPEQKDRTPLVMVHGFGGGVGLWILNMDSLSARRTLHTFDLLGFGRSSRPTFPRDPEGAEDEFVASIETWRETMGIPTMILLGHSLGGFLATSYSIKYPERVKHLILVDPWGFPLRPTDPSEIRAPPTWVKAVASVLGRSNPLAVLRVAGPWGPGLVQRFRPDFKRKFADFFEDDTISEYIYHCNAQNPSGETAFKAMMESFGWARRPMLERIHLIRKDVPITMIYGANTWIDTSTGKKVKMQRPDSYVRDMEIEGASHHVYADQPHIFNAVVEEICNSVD

[15] = tested on: HIV-1 integrase (multimerization); assay: HIV-1 IN multimer formation enhancers, counter-screen for LEDGF/p75 integration inhibitor project, biochemical, TR-FRET (AID 1053131; in the data active means activation above about 8.9%); conditions: TR-FRET HIV-1 integrase multimerization, at 7.7 µM, stronger effect = higher value
[16] = TR-FRET optical interference artefacts, confirmation, artefact control for LEDGF/p75-dependent integration inhibitor project, biochemical, HIV-1 IN multimerization (AID 1053135;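 active means inhibition above the mean over all tested compounds plus 3 SD, which no compound reached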;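 further: 0% = integrase with antibodies and DMSO and 100% = antibodies without integrase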); conditions: TR-FRET optical interference counterscreen, at 7.7 µM, stronger effect = higher value
[17] = tested on: HIV-1 integrase / human LEDGF/p75 complex; assay: inhibitors of HIV-1 IN-LEDGF/p75 DNA integration, confirmation, biochemical, TR-FRET (AID 1053136; in the data active means inhibition above about 14%); conditions: TR-FRET LEDGF/p75-dependent HIV-1 integration, at 3.7 µM, stronger effect = higher value
[18] = growth loss of phage-infected E. coli expressing H. pylori AddAB, confirmation, AddAB inhibitor project, absorbance, E. coli V3065, T4 phage, triplicate (AID 488942;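 active means mean inhibition above a set limit taken from the earlier primary screen, cut at about 13% in these data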;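 further: higher means less bacterial growth since AddAB block lets phage replicate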); conditions: OD, at 11.9 µM, stronger effect = higher value, T4 phage with gene 2 nonsense mutations
[19] = growth loss of RecBCD+ E. coli with mutant T4 phage, counter-screen for AddAB inhibitor project, absorbance, V66 E. coli (AID 488955;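 active means mean inhibition above the mean of solvent-only control wells plus 3 SD, cut at about 4% in these data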;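 further: optical density read after an 18 h incubation at 37 °C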); conditions: OD growth, at 11.9 µM, stronger effect = higher value
[20] = bacterial viability inhibition counter-screen, confirmation, counter-screen for AddAB inhibitor project, absorbance (AID 488956; in the data active means inhibition above about 25%); conditions: absorbance (AddAB counterscreen), at 11.9 µM, stronger effect = higher value
[21] = growth loss of phage-infected RecBCD+ E. coli, confirmation, RecBCD inhibitor project, absorbance, E. coli V66, T4 gene 2 phage (AID 651982;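 active means mean inhibition over triplicates exceeding the hit threshold derived in the original primary screen, cut at about 11% in these data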); conditions: E. coli V66 + T4 2- phage, growth OD; at 11.9 µM; stronger effect = higher value
[22] = E. coli viability inhibition, counter-screen for RecBCD inhibitor project, absorbance, high throughput (AID 651983; in the data active means inhibition above about 20%;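 further: E. coli strain V66 grown with compound alone and no phage infection; 0% = bacteria with DMSO vehicle only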); conditions: absorbance (OD) growth, at 11.9 µM, stronger effect = higher value
[23] = growth loss of phage-infected AddAB-carrying E. coli, confirmation, counter-screen for RecBCD inhibitor project, absorbance, E. coli V3065, T4 phage (AID 651984;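 active means mean inhibition above the solvent-only control wells' mean plus 3 SD, cut at about 22% in these data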;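 further: higher means less bacterial growth from phage killing when AddAB is blocked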); conditions: E. coli expressing H. pylori AddAB + T4 phage, OD growth; at 11.9 µM; stronger effect = higher value; gene 2 mutant T4, recBCD-deleted host
[24] = molecular target: Insulin-degrading enzyme (Homo sapiens) (UniProt P14735); assay: human IDE inhibitors in live cells, confirmation, fluorescence polarization, HEK cells, FAbetaB substrate (AID 435028;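 active means mean inhibition across triplicate wells above the cutoff set by the earlier primary insulin-degrading enzyme screen, cut at about 16% in these data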;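 further: 0% = DMSO wells and 100% = 60 µM reference IDE inhibitor Ii1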); conditions: FAbetaB cleavage, at 5.59 µM, stronger effect = higher value
Chain of Insulin-degrading enzyme (Homo sapiens) (P14735 whole entry, looked up): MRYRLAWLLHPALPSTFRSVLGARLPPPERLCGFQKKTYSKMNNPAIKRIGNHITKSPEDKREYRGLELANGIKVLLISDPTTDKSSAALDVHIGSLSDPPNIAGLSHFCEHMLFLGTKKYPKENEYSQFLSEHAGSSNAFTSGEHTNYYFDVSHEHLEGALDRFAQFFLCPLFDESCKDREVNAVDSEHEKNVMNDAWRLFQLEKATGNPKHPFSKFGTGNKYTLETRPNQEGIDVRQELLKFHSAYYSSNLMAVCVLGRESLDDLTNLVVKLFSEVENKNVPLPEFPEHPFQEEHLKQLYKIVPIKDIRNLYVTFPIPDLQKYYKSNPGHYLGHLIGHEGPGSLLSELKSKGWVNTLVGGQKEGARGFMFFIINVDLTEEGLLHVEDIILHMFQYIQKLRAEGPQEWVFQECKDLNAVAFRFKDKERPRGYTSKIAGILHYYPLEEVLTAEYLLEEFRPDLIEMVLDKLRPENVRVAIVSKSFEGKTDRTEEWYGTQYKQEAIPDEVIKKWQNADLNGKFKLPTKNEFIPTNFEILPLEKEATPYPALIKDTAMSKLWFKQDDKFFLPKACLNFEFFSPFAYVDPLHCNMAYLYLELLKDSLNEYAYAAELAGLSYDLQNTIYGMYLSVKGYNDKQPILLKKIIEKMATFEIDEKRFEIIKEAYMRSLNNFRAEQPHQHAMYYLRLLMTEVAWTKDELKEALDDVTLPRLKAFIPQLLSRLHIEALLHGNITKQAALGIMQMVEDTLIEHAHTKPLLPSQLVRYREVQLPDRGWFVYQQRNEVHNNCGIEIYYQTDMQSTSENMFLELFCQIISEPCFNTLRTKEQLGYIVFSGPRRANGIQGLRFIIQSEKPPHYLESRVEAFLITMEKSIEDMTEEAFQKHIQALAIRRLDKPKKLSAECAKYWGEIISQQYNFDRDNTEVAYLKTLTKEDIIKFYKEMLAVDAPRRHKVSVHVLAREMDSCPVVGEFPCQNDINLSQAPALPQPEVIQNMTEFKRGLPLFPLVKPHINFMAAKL

[25] = cytotoxicity in HEK cells, cytotoxicity control for IDE inhibitor project, cell-based, luminescence (AID 449730; in the data active means inhibition above about 22%;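 further: 0% = vehicle wells and 100% = reference cytotoxic drug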); conditions: HEK293 cytotoxicity, ATP luminescence; at 5.59 µM; stronger effect = higher value
[26] = molecular target: Sphingosine 1-phosphate receptor 4 (Homo sapiens) (UniProt O95977); assay: S1P4 receptor antagonists, human, confirmation, cell-based (AID 1524; in the data active means inhibition above about 30%); conditions: S1P4-expressing cell line, antagonist mode, reporter read-out; at 4.98 µM; stronger effect = higher value
[27] = molecular target: Sphingosine 1-phosphate receptor 1 (Homo sapiens) (UniProt P21453); assay: S1P1 receptor antagonists, human, counter-screen for S1P4 antagonist project, cell-based (AID 1564; in the data active means inhibition above about 40%;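 further: receptor stimulated with S1P near its EC80; 0% = agonist stimulated wells and 100% = vehicle only wells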); conditions: cell-based S1P1 antagonist counterscreen, at 4.98 µM, stronger effect = higher value
Chain of Sphingosine 1-phosphate receptor 1 (Homo sapiens) (P21453 whole entry, looked up): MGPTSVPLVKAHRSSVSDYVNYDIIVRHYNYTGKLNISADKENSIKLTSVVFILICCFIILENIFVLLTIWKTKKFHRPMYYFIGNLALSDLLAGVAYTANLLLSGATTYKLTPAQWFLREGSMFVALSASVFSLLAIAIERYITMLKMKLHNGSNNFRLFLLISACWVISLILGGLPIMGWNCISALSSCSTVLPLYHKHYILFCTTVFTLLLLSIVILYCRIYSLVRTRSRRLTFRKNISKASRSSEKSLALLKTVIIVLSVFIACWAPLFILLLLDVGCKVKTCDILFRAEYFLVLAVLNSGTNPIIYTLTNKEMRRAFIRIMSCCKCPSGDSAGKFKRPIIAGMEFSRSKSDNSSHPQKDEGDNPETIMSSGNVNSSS

[28] = molecular target: Toll-like receptor 9 (Homo sapiens) (UniProt Q9NR96); assay: TLR9-MyD88 association inhibitors, retest, confirmation, cell-based, CHO, BLA complementation, fluorescence, triplicate (AID 540250;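 active means mean inhibition across three repeats above about 21% taken from the earlier screen, limit read from the data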;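 further: blue over green emission ratio reports constitutive TLR9 MyD88 association via BLA complementation; 0% = DMSO vehicle wells and 100% = clavulanate BLA inhibitor wells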); conditions: CCF4 FRET ratio, at 4.98 µM, stronger effect = higher value
[29] = beta-lactamase reporter inhibitors in CHO cells, artefact control for TLR9-MyD88 binding inhibitor project, cell-based, fluorescence (AID 540251;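 active means mean inhibition above a 50% cutoff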;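 further: counterscreen of TLR9-MyD88 hits on CMV-driven BLA in CHO-K1 cells; 0% = DMSO alone and 100% = clavulanate blocking BLA; higher means less blue over green ratio so more BLA blockade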); conditions: CHO-BLA cells, CCF4 FRET ratio, at 4.98 µM, stronger effect = higher value
[30] = CHO cell viability loss – luminescence, single concentration, cytotoxicity control for TLR9-MyD88 binding inhibitor project (AID 588336; in the data active means inhibition above about 11%); conditions: TLR9-MyD88 CHO cells cytotoxicity, at 4.98 µM, stronger effect = higher value
[31] = molecular target: Receptor-interacting serine/threonine-protein kinase 2 (Homo sapiens) (UniProt O43353); assay: NOD2-RIPK2 binding disruptors, retest, confirmation, fluorescence, CHO cells, BLA complementation, triplicate (AID 624370;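 active means mean inhibition across replicates above a set limit taken from the earlier primary screen, cut at about 21% in these data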;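 further: 0% = DMSO-only wells and the high end = clavulanate BLA-blocked wells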); conditions: CCF4 FRET, at 4.98 µM, stronger effect = higher value
Chain of Receptor-interacting serine/threonine-protein kinase 2 (Homo sapiens) (O43353 whole entry, looked up): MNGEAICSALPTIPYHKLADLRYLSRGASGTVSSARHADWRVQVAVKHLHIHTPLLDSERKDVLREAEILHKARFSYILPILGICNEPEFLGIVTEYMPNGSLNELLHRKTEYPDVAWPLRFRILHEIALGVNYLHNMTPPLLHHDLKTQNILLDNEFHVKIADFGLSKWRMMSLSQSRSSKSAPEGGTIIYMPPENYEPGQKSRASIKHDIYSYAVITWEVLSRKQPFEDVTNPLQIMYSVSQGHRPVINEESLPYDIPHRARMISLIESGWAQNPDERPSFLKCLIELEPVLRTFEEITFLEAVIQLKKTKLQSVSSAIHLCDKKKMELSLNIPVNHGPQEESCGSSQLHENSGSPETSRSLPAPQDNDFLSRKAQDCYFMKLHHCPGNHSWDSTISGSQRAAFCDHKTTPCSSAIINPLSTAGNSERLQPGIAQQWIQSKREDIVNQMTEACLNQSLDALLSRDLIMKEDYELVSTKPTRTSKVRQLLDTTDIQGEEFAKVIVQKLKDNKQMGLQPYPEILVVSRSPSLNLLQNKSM

[32] = beta-lactamase reporter inhibitors in CHO cells, confirmation, artefact control for NOD2-RIPK2 interaction inhibitor project, cell-based, CHO-K1 CMV-bla, CCF4 FRET, fluorescence (AID 624371;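 active means mean inhibition above the low-control mean inhibition plus three low-control SD, cut at about 11% in these data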;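 further: 0% = DMSO only wells and 100% = clavulanate high control wells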); conditions: CCF4 FRET ratio, counterscreen, at 4.98 µM, stronger effect = higher value
[33] = molecular target: Photoreceptor-specific nuclear receptor (Homo sapiens) (UniProt Q9Y5X4); assay: NR2E3 agonist confirmation in cells, cell-based, luminescence, CHO-S two-hybrid (AID 624378;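 active means average inhibition above a cutoff equal to the mean inhibition of all tested compounds plus one SD, cut at about 70% in these data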;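 further: 0% = DMSO in NR2E3 cells and 100% = DMSO in cells lacking NR2E3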); conditions: CHO-S mammalian two-hybrid NR2E3-NCOR, luciferase luminescence; at 3.98 µM; stronger effect = higher value
Chain of Photoreceptor-specific nuclear receptor (Homo sapiens) (Q9Y5X4 whole entry, looked up, the tested form may be a part): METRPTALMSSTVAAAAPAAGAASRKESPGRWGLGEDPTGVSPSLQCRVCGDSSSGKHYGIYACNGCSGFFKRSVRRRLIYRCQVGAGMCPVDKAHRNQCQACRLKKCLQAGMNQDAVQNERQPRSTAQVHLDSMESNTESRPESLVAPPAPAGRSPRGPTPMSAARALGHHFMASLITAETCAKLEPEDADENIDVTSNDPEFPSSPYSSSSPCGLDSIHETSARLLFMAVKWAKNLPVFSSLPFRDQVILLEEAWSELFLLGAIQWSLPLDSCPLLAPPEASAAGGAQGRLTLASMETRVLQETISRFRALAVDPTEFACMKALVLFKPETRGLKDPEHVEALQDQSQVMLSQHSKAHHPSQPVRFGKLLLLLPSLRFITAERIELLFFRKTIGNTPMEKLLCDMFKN

[34] = GAL4-VP16 reporter modulators, confirmation, counter-screen for NR2E3 agonist project, cell-based, luminescence, CHO-S, high throughput (AID 624379;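 active means mean inhibition above a cutoff equal to the average over all tested compounds plus one standard deviation, cut at about 70% in these data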;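 further: luciferase from a UAS reporter driven by GAL4-VP16 transactivation; 0% = DMSO with VP16-transfected cells and 100% = DMSO with cells lacking VP16; higher means less reporter light so more repression of VP16 activity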); conditions: CHO-S GAL4-VP16 luciferase reporter, at 3.98 µM, stronger effect = higher value
[35] = tested on: transactivating tegument protein VP16 (Human herpesvirus 1); assay: VP16 transactivation reporter inhibitors, counter-screen for SRC2 inhibitor project, cell-based, luminescence, single concentration (AID 652007; in the data active means inhibition above about 36%); conditions: cell-based VP16 transactivation luciferase reporter, at 8.9 µM, stronger effect = higher value
[36] = molecular target: Nuclear receptor coactivator 2 (Homo sapiens) (UniProt Q15596); assay: SRC2 coactivator transcriptional activity inhibitors, confirmation, cell-based, luminescence, HEK293, triplicate (AID 652008;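 active means mean inhibition above 46.5%, the solvent-only control mean plus 3 SD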;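 further: 0% = DMSO-treated cells and 100% = Gossypol at 36 µM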); conditions: HEK293 GAL4-SRC2 luciferase reporter, at 8.9 µM, stronger effect = higher value
[37] = Gal4-VP16 luciferase reporter inhibitors, counter-screen for COUP-TFII antagonist project, cell-based, luminescence, HEK293 (AID 687007; in the data active means inhibition above about 13%); conditions: at 8.5 µM, stronger effect = higher value
[38] = molecular target: COUP transcription factor 2 (Homo sapiens) (UniProt P24468); assay: NR2F2 transcriptional activity inhibitors, confirmation, cell-based, luciferase reporter, HEK293, triplicate (AID 687008;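 active means mean inhibition over three repeats above a set limit taken from the earlier primary screen, cut at about 38% in these data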;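 further: 100% = cells given the luciferase reporter alone without the COUP-TF2 vector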); conditions: HEK293 NGFI-A luciferase reporter, luminescence; at 8.5 µM; stronger effect = higher value
Chain of COUP transcription factor 2 (Homo sapiens) (P24468 whole entry, looked up): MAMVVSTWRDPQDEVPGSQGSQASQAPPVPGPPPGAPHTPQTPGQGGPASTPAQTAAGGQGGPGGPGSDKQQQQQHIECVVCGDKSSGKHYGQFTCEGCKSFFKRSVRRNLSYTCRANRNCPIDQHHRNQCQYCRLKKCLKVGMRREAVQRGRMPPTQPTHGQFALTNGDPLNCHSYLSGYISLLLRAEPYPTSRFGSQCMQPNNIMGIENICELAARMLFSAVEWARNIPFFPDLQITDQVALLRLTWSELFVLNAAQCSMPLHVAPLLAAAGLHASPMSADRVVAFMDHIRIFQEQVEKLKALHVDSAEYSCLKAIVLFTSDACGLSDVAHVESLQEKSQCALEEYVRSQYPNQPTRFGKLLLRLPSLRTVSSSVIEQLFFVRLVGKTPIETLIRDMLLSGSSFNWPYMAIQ

Cc1cccc(-c2noc(-c3ccc(F)cc3)n2)c1
active: activation (% of control) [1] 222% | activation (% of control) [3] 119%
inactive: activation (% of control) [2] 133%

Cc1nc(Cl)c2oc3ccccc3c2n1
active: inhibition [4] 39%
inactive: inhibition [5] 20.8% | inhibition [6] 7.72%

NC1=CC(=O)C(=O)c2cccnc21
inactive: inhibition [7] 24.5% | inhibition [11] 8.35% | inhibition [12] 6.36% | inhibition [13] 11.5% | inhibition [16] -160%
active: inhibition [8] 35.9% | inhibition [9] 47.5% | inhibition [10] 45.5% | inhibition [14] 68.3% | activation [15] 45.1% | inhibition [17] 79.9%

Cn1ccc(=Nc2ccc(NC(=O)c3ccc(N=c4ccn(C)c5ccc([N+](=O)[O-])cc45)cc3)cc2)cc1
inactive: inhibition [22] -7.32% | activation [15] -0.71% | inhibition [16] 2.56%
active: inhibition [18] 99.9% | inhibition [19] 101% | inhibition [20] 101% | inhibition [21] 101% | inhibition [23] 102% | inhibition [17] 21%

OCCCN1c2ccccc2Nc2nnc(-c3ccccc3)cc21
active: activation (% of control) [1] 177%
inactive: activation (% of control) [2] 132% | activation (% of control) [3] 102%

C[n+]1ccc(/C=C/c2c[nH]c3ccccc23)cc1
active: inhibition [4] 26.1% | inhibition [5] 42.1% | inhibition [24] 42.6%
inactive: inhibition [25] 13.1%

O=C(Nc1ccccc1Cl)/C(Cl)=C(\Cl)S(=O)c1ccccc1 (configuration not stated)
active: inhibition [26] 117% | inhibition [28] 39.3% | inhibition [30] 96.4% | inhibition [31] 78.8% | inhibition [32] 37.3% | inhibition [33] 90.1% | inhibition [8] 57.7% | inhibition [9] 88.7% | inhibition [10] 80.1% | inhibition [11] 80.8% | inhibition [35] 94.7% | inhibition [36] 95.9% | inhibition [37] 78.8% | inhibition [38] 101%
inactive: inhibition [4] 11.5% | inhibition [5] 14.5% | inhibition [27] 39.3% | inhibition [6] 14.2% | inhibition [29] 24.5% | inhibition [34] 47.4%

Cc1ccc(S(=O)(=O)/N=C2\C=C(NS(=O)(=O)c3ccc(C)cc3)C(=O)c3ccccc32)cc1
active: inhibition [14] 60.6%
inactive: activation [15] -1.1% | inhibition [16] 5.59% | inhibition [17] 12%

From PubChem BioAssay
